Source: PubChem
In the library only some 19% were active in any assay of this set; here they are far more common.
uPA generation = blocks generation of uPA at the cell surface; Potency, µM (series often up to 38.3 µM), usual class: inhibitors; AID 540303; cell surface uPA generation assay, qHTS; hit rate 0.31% among 330,000; active = well fitted inhibition curve with a large enough effect; inconclusive = small, poorly fitted or top-dose-only effect; inactive = no such curve, though single readings can be large or run the other way; tested in mouse RAW 264.7 cells; note: nearly all actives have a fitted effect of over 55% in size
HT1080 IDH1KD tx = toxicity to HT-1080 IDH1 knockdown cells (counter line); Potency, µM (series often up to 46.1 µM), usual class: cytotoxic; AID 686971; hit rate 2% among 360,000; HT-1080 IDH1 knockdown viability, ATP luminescence, 48 h
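HT-1080-IDH1KD cells (IDH1 knocked down), 750/well in RPMI with 5% FBS, treated with compound 48 h at 37 degrees C. Viability by CellTiter-Glo luminescence, normalised to DMSO and no-cell wells; concentration-response curves classed.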
HT1080NT lethal = kills 2HG-producing HT-1080-NT fibrosarcoma cells | Potency, µM (doses to about 46.1 µM), hits mostly cytotoxic | HT-1080-NT fibrosarcoma viability, CellTiter-Glo ATP luminescence, 48 h | AID 686970 | hit rate 1.6% among 360,000;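 note: NT is the 2HG producing partner of a matched IDH1 knockdown line; nearly all actives have a fitted effect of over 55% in size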
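Viability by CellTiter-Glo luminescence after 48 h compound exposure at 37C of HT-1080-NT cells (750/well, RPMI, 5% FBS). % activity scaled between DMSO wells and medium-only wells, then curve-fitted and categorized by curve class.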
TDP1 cell CPT = growth inhibition of DT40 Tdp1-/-;hTDP1 cells with camptothecin (screen for TDP1 inhibitors) | chicken DT40 Tdp1-/-;hTDP1 cells + 20 nM CPT, ATP luminescence, 48 h | Potency, µM (doses to about 46.2 µM), actives largely listed as inhibitors | hit rate 12% among 420,000 | AID 686979; note: nearly all actives have a fitted effect of over 55% in size
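Cell growth measured by CellTiter-Glo luminescence after a minimum 48 h, 37 C compound exposure with 20 nM CPT in Tdp1-knockout DT40 cells stably expressing hTDP1, seeded 400/well; qHTS titration format.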
DT40 TDP1 no CPT = qHTS for Inhibitors of human tyrosyl-DNA phosphodiesterase 1 (TDP1): qHTS in cells in absence of CPT; DT40 Tdp1-/- hTDP1 cells, no CPT, ATP luminescence, 48 h; Potency, µM (highest dose often 46.2 µM), most hits filed as inhibitors; hit rate 15% among 420,000; AID 686978, 2013; note: nearly all actives have a fitted effect of over 55% in size
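Luminescent ATP content (CellTiter-Glo) served as the growth readout. Knockout chicken DT40 cells expressing human TDP1 were exposed to compounds without camptothecin for a minimum 48 hr at 37 °C.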
IL1B secr inh = inflammasome signaling inhibition, IL-1 beta readout; activity change, % at 57.5 µM; THP-1 LPS/ATP IL-1B secretion, AlphaLISA, 16 h; hits give low values; hit rate 4.7% among 360,000; AID 743279; in the data active = activity change below about -50%; inconclusive = mostly about -30% to -49%
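THP-1 cells pretreated 1 hr with compounds (up to 57.5 uM final), then stimulated with LPS (250 ng/mL final) plus ATP (1.25 mM final); secreted IL-1B measured by AlphaLISA after 16 hr, decreased signal indicating inhibition.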
Hits are given with their value; - = inactive; ? = inconclusive; . = no result given; [ ] = dose if it differs, or a comment. Unless noted, calls come from the whole dose curve; as a rule, active = well fitted curve in the direction sought with a large enough effect; inconclusive = small, poorly fitted or top-dose-only effect, or another doubt; inactive = no such curve, though single readings can be large; an effect the other way counts as inactive or inconclusive.

SMILES | uPA generation | HT1080 IDH1KD tx | HT1080NT lethal | TDP1 cell CPT | DT40 TDP1 no CPT | IL1B secr inh
CCc1ccn2cc(-c3cc(-c4ccccc4)no3)nc2c1 | ? | ? | ? | ? | 18µM | -
CCCC(=O)N1CCCC(c2nc(-c3cccs3)no2)C1 (configuration not stated) | - | - | - | ? | 26µM | -
COc1ccccc1CNC(=O)C[C@H]1CC[C@@H]2[C@H](COC[C@H](O)CN2Cc2ccc3c(c2)OCO3)O1 | . | - | - | ? | ? | -
CCOc1ccc(-c2c(=O)n(OCc3nc4ccccc4[nH]3)c3ccccc3[n+]2[O-])cc1 | - | - | - | ? | 23µM | .
CCOC(=O)C1=C(COC(=O)/C=C/c2cc(OC)c(OC)c(OC)c2)NC(=O)NC1C (configuration not stated) | ? | - | - | ? | ? | -
CCNS(=O)(=O)c1ccc(NC(=S)NCc2ccco2)cc1 | - | - | - | ? | ? | -
Cc1ccc(C(=O)/C=C/Nc2ccccn2)cc1 | - | - | - | - | - | -
N#C/C(=C\c1ccc(Cl)cc1)C(=O)Nc1cccnc1 | - | - | - | - | - | -
CCCc1nc2ccc(C(=O)OC)cn2c1Cc1ccc(C)cc1 | . | - | ? | 18µM | 23µM | -
CCN1CC(CN(C)Cc2cn(-c3ccc(C)cc3)nc2-c2cccc(C)c2)CC1=O (configuration not stated) | - | - | - | ? | 14.6µM | -86.2
COc1ccc(NC(=O)C2CC(=O)N(c3ccccc3Cl)C2)c(OC)c1 (configuration not stated) | - | - | - | - | - | -
COc1ccc(-c2ccc3c(c2)C2CC3CCN2S(=O)(=O)c2ccccc2C)cc1 (configuration not stated) | ? | - | - | ? | 16µM | -
CCn1c(=NC(=O)c2ccc(S(=O)(=O)N(C)C)cc2)sc2cccc(OC)c21 | - | - | - | - | - | -
COc1cc(/C=N/NC(=O)COc2ccc(C)cc2)ccc1OC(=O)c1cccs1 | - | - | - | ? | 26µM | -
Cc1ccc(Cn2ccn(Cc3ccc(C)cc3)c(=O)c2=O)cc1 | . | . | . | - | - | .
N#Cc1cccc(-c2cc(NCc3cccnc3)ncn2)c1 | . | . | . | - | - | .
CC(=O)N1CCc2c(sc(NC(=O)CSc3ccc(F)cc3)c2-c2nc3ccccc3s2)C1 | . | . | . | 12µM | 9.2µM | .
CCOc1cc(CN2CCSCC2)ccc1O | . | - | - | - | ? | -
O=C(Nc1ccc(Br)cc1Cl)c1cnn2c1NC(=C1CC1)C=C2C(F)F | . | . | . | - | - | .
O=S1(=O)CC(N2CCC(Cc3ccccc3)CC2)CN1CCc1ccccc1 (configuration not stated) | . | - | - | ? | 20.6µM | -
COCCn1c(=O)c(C)nc2cncnc21 | . | . | . | - | - | .
COc1ccc(NC(=O)CSCC(=O)N(C)CC(=O)Nc2cccc3ccccc23)cc1 | - | - | ? | ? | ? | -
CCc1ccc(NC(=O)C(=O)NCC(c2ccc3c(c2)OCO3)N2CCN(C)CC2)cc1 (configuration not stated) | . | . | . | ? | 16.4µM | .
CCn1nc(C)c(CCN(C)C(=O)Nc2cc(OC)c(OC)c(OC)c2)c1C | . | . | . | - | - | .
Cc1c(C)c2ccc(OCC(=O)N3CCN(C(=O)C4COc5ccccc5O4)CC3)cc2oc1=O (configuration not stated) | - | - | - | ? | 2.31µM | -
SMILES | uPA generation | HT1080 IDH1KD tx | HT1080NT lethal | TDP1 cell CPT | DT40 TDP1 no CPT | IL1B secr inh
Cc1ccc2ccccc2c1C(O)c1ncc(-c2ccc(F)cc2)[nH]1 (configuration not stated) | . | - | - | ? | ? | -
CC(=O)Nc1cc(C(=O)N2CCN(c3ccccc3)CC2C)cc2ncn(CCc3ccccn3)c12 (configuration not stated) | . | . | . | -[9.04 µM] | - | .
CC(=O)Nc1ccc(-c2csc(Nc3ncccn3)n2)cc1 | - | - | - | - | - | -
COc1ccc(OC)c(CN2CCC3(CCC(CNC(=O)c4ccco4)O3)CC2)c1 (configuration not stated) | . | . | . | -[9.04 µM] | - | .
CCOC(=O)CC(NS(=O)(=O)Cc1ccccc1)c1ccc(C)cc1 (configuration not stated) | - | - | - | - | - | -
COc1ccc(N2C(=O)c3ccccc3NC(=O)C2C(=O)NCC(C)C)cc1 (configuration not stated) | . | - | - | - | - | -
Cc1cccc(NC(=O)CCC2CCN(C(=O)c3ccc(C)s3)CC2)c1 | - | - | - | - | 4.11µM | -
COC(=O)[C@@]12C[C@@H](CC(=O)N3CCCCC3)C(=O)N(Cc3cccc4ccccc34)C1=CCC(C)(C)C2 | . | ? | ? | ? | ? | -
Cn1c2ccccc2c2cc(/C=N/NC(=O)c3cc(O)ccc3O)ccc21 | - | ? | - | 11.6µM | 14.6µM | -73.3
CCCCn1c(SCC(=O)N2CCN(c3ccccc3)CC2)nc2ccsc2c1=O | - | ? | ? | 11.6µM | ? | -
COc1cccc(CC(=O)Nc2ccc3c(c2)CCC3)c1 | - | - | - | - | ? | -
COCCCN1C(=O)C(CC(=O)NCC2CCCCC2)CC(C(=O)N(C)C)=C1C (configuration not stated) | . | - | - | - | - | -
CC1CC[C@]2(CO)CC[C@]3(C)C(=CCC4[C@@]5(C)CCC(O)C(C)(C)C5CC[C@@]43C)C2C1C (some centres not stated) | . | . | . | - | - | .
CCOc1ccc(CN(C)CC(=O)Nc2ccc3c(c2)CCC3)cc1OC | - | - | - | ? | 16µM | -
COc1ccc(C(=O)NCCSc2c[nH]c3ccccc23)cc1OC | . | . | . | ? | 21µM | .
COc1ccc(C)cc1N1CC(C(=O)Nc2ccccc2N2CCCCC2)CC1=O (configuration not stated) | - | - | - | ? | 21µM | -
COc1ccc(/C=N/OCC(=O)N=Nc2c(O)[nH]c3ccc(Br)cc23)cc1OC | - | - | ? | 25.9µM | 23.1µM | -
Cn1c(=O)c2c(nc(NCCO)n2C)n(C)c1=O | - | - | ? | - | - | -
Cc1cccc(CNC(=O)Cc2ccc(NC(=O)N3CCCCc4ccccc43)cc2)c1 | . | . | . | ? | 16.4µM | .
CC[C@]12c3[nH]c4ccc(OC)cc4c3CCN1C(=O)C(CC(=O)NC/C=C(\C)CCC=C(C)C)C[C@@H]2C(=O)N1CCN(C(=O)c2ccco2)CC1 (some centres not stated) | ? | - | - | ? | ? | -53
CCc1ccccc1NC(=O)N1CC(CC)Oc2ccc(Cl)cc21 (configuration not stated) | . | . | . | 20.6µM | ? | .
CCN(Cc1ccccc1)S(=O)(=O)c1ccc(S(=O)(=O)N2CCN(C)CC2)cc1 | - | - | - | - | - | -
CCN(C(=O)COC(=O)CCCOc1ccc(Cl)cc1C)c1c(N)n(Cc2ccccc2)c(=O)[nH]c1=O | - | - | ? | 14.6µM | 16.4µM | -
CCOC(=O)c1ccc(N2C(=O)c3n[nH]c(-c4cccs4)c3C2c2cccc(O)c2)cc1 (configuration not stated) | . | . | . | 16µM | 21µM | .
OCC[C@@H]1C[C@@H](O)[C@H](O)[C@@]2(Cc3ccccc3O2)O1 | - | - | - | - | - | -
CCOc1ccc(C(=O)NCC(c2cccs2)S(=O)(=O)c2ccccc2)cc1 (configuration not stated) | . | . | . | 29µM | ? | .
